TDP1 cell CPT: qHTS for Inhibitors of human tyrosyl-DNA phosphodiesterase 1 (TDP1): qHTS in cells in presence of CPT | 420,000 tested, 12% active | AID 686979, 2013 | chicken DT40 Tdp1-/-;hTDP1 cells + 20 nM CPT, ATP luminescence, 48 h | Potency, µM (highest dose often 46.2 µM), for inactives: at the top dose activity change, negative = growth inhibition, usual class: inhibitors; also: nearly all actives have a fitted effect of over 55% in size
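Chicken DT40 Tdp1-/- cells complemented with human TDP1, 400 cells/well, exposed to compounds plus 20 nM camptothecin for at least 48 h at 37 C; viability read as ATP content by CellTiter-Glo luminescence.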
KB-V1 MDR tox: qHTS assay for MDR1-selective chemotherapeutics: Primary screen using the drug-selected MDR subline cells KB-V1; Potency, µM (top dose mostly 46.1 µM), usual class: cytotoxic; 400,000 tested, 3.4% active; KB-V1 MDR cells viability, CellTiter-Glo, 72 h; also: nearly all actives have a fitted effect of over 60% in size
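Cells of the MDR subline KB-V1 are plated, dosed with compound at multiple concentrations, and incubated 72 h at 37 degrees C; CellTiter-Glo is then added and luminescence read after 10 min.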
DT40 TDP1 no CPT: qHTS for Inhibitors of human tyrosyl-DNA phosphodiesterase 1 (TDP1): qHTS in cells in absence of CPT | DT40 Tdp1-/- hTDP1 cells, no CPT, ATP luminescence, 48 h | Potency, µM (highest dose often 46.2 µM), inactives show top-dose activity change, negative = growth inhibition, usual class: inhibitors | 420,000 tested, 15% active | AID 686978, 2013; also: nearly all actives have a fitted effect of over 55% in size
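Readout: luminescence from CellTiter-Glo after 30 min in the dark at RT. Cells: DT40 Tdp1-/- with stable hTDP1, 400/well. Exposure: compounds alone, ≥48 hr, 37 °C.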
HT1080NT lethal: qHTS for induction of synthetic lethality in tumor cells producing 2HG: qHTS for the HT-1080-NT fibrosarcoma cell line; Potency, µM (titrated, usually from 46.1 µM), inactives show top-dose activity, negative = less viability, actives largely listed as cytotoxic; AID 686970, 2013; HT-1080-NT fibrosarcoma viability, CellTiter-Glo ATP luminescence, 48 h; 360,000 tested, 1.6% active;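 also: NT is the 2HG producing partner of a matched IDH1 knockdown line; 0% = DMSO-treated cells and -100% = media-only wells without cells; nearly all actives have a fitted effect of over 55% in size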
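Viability by CellTiter-Glo luminescence after 48 h compound exposure at 37C of HT-1080-NT cells (750/well, RPMI, 5% FBS). % activity scaled between DMSO wells and medium-only wells, then curve-fitted and categorized by curve class.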
HT1080 IDH1KD tx: qHTS for induction of synthetic lethality in tumor cells producing 2HG: qHTS for the HT-1080-IDH1KD cell line; HT-1080 IDH1 knockdown viability, ATP luminescence, 48 h; AID 686971, 2013; 360,000 tested, 2% active; Potency, µM (top dose mostly 46.1 µM), without a hit: at the highest dose activity, negative = toxicity, usual class: cytotoxic;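 also: 0% = DMSO wells and -100% = cell-free medium wells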
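% activity derives from luminescence (CellTiter-Glo), normalised to DMSO and no-cell wells. HT-1080-IDH1KD cells, 750/well, had 48 h compound exposure at 37 °C.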
KB-3-1 cytotox: qHTS assay for MDR1-selective chemotherapeutics: Primary screen using the parental adenocarcinoma cell KB-3-1; KB-3-1 viability, CellTiter-Glo ATP luminescence, 72 h; Potency, µM (highest dose often 46.1 µM), actives largely listed as cytotoxic; 400,000 tested, 1.4% active; also: nearly all actives have a fitted effect of over 60% in size
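Here the drug-naive KB-3-1 line serves as comparator for MDR sub-line selectivity; cells received compound titrations, 72 h at 37 °C, then CellTiter-Glo readout.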
* marks the source's active call; other numbers are inactive results; i = inactive; ? = inconclusive; . = not tested or not shown. A selection: hits, their analogues and other compounds. The true share with any hit is near 19%. Calls follow the shape of the dose curve; as a rule, active = well fitted curve in the direction sought with a large enough effect; inconclusive = small, poorly fitted or top-dose-only effect, or another doubt; inactive = no such curve, though single readings can be large; an effect the other way counts as inactive or inconclusive. Unless noted, % is scaled to controls: 0 for no effect and ±100 for the full control effect; potency is read from the fitted curve at half-maximal effect.

SMILES	TDP1 cell CPT	KB-V1 MDR tox	DT40 TDP1 no CPT	HT1080NT lethal	HT1080 IDH1KD tx	KB-3-1 cytotox
S=c1nc(-c2ccccc2)oc2c1CCCC2	?	i	26µM*	2%	12%	i
Cc1ccc(Nc2nnc(SCc3cc(=O)n4cc(C)ccc4n3)s2)cc1	?	i	-9%	-4%	3%	i
S=c1[nH]ccn1-c1c(Cl)cccc1Cl	-5%	i	2%	5%	4%	i
Cc1ccc2cccc(Oc3ncnc4scc(-c5ccccc5)c34)c2n1	?	?	?	?	?	i
CC(C)N(C)S(=O)(=O)c1ccc(NC(=O)CSC(=S)N2CCCC2)cc1	-11%	i	-7%	-3%	-10%	i
Cc1ccc(NC(=O)CCCCCCCCCCC2COCCO2)c(C)c1 (stereo not given)	21µM*	18µM*	18µM*	12%	11%	i
COc1cc(/C=C/c2nc3cc(Cl)ccc3c(=O)n2-c2ccc(C)cc2C)cc(OC)c1OC	16µM*	i	?	.	.	i
CCOC(=O)[C@H]1[C@H]2COc3ccc(Br)cc3[C@@H]2N2C(=O)CN(Cc3ccc(OC)cc3)C(=O)[C@@]12C	?	i	?	-1%	-12%	i
O=C(O)/C=C/C(=O)Nc1ccc(O)cc1	-4%	i	-3%	0%	8%	i
CCn1c(=NC(=O)CN2C(=O)CCC2=O)sc2c(OC)ccc(OC)c21	?	i	?	12%	0%	i
CCOC(=O)c1cc(S(=O)(=O)Nc2ccc(F)cc2F)cn1C	2%	i	-31%	0%	-4%	i
CC(=O)N1CCc2cc(S(=O)(=O)NC(C(=O)NC(C)c3ccccc3)C(C)C)ccc21 (stereo not given)	2%	?	6%	2%	-1%	i
COc1ccc(C(=O)c2sc(Nc3ccccc3)c(C(=O)Nc3ccc(OC)c(OC)c3)c2N)cc1	26µM*	i	16µM*	-10%	-28%	i
COc1ccc(C(=O)/C=C/c2ccc(OC)c(O)c2)c(F)c1	?	?	16µM*	-19%	?	i
COc1cc(C(=O)NC2CC(C)(C)Cc3c2cnn3-c2ccccc2)cc(OC)c1OC (stereo not given)	-28%	i	?	-1%	6%	i
Fc1ccc(Cn2c(-c3cccc(Br)c3)nc3ccccc32)cc1	?	.	18µM*	.	.	.
CCCCc1c(C)nc2ccc(OC)cc2c1SCCC(=O)O	5%	i	-17%	5%	-17%	i
COc1ccc(NC(=O)CN(C)C(=O)c2cn(-c3ccccc3)nc2-c2ccc(OC)cc2)cc1	?	i	?	-2%	-15%	i
Nc1c(C(=O)Nc2ccccc2)c2nc3ccccc3nc2n1CCCN1CCOCC1	?	?	?	23µM*	18µM*	i
N#C/C(=C(/O)C(Cl)c1ccccc1)c1nc2ccccc2s1 (stereo not given)	6.5µM*	i	13µM*	-16%	-25%	?
COc1ccc(C(=O)Nc2cccc(-c3nc4cccnc4s3)c2C)c(OC)c1	21µM*	i	12µM*	.	.	i
CC(C)(C)c1ccc(C(O)CCCN2CCC(C(O)(c3ccccc3)c3ccccc3)CC2)cc1 (stereo not given)	5.8µM*	i	4.6µM*	-13%	-19%	i
N#CC[n+]1cc(-c2ccc(Cl)cc2)n2c1CCC2	-5%	i	0%	2%	4%	i
COc1cccc(C(=O)Nc2nc(-c3ccncc3)cs2)c1	-9%	i	?	19%	17%	i
N#Cc1ccc(-c2ccc(OCC(O)CN3CCCCC3)cc2)cc1 (stereo not given)	23µM*	i	?	-4%	?	i
SMILES	TDP1 cell CPT	KB-V1 MDR tox	DT40 TDP1 no CPT	HT1080NT lethal	HT1080 IDH1KD tx	KB-3-1 cytotox
Cc1nnc(N2C(=O)c3cccc4c([N+](=O)[O-])ccc(c34)C2=O)s1	7.3µM*	i	4.6µM*	?	?	i
CCOc1ccc(-n2c(CCc3ccccc3)n[nH]c2=S)cc1	?	?	?	-2%	-12%	i
CCOc1ccc(N(C)S(=O)(=O)c2ccc(C)c(C(=O)Nc3nnc(C4CC4)s3)c2)cc1	-9%	i	4.6µM*	-6%	-3%	i
O=C(Cc1ccccc1)N/N=C/c1ccc(-c2ccc([N+](=O)[O-])cc2)o1	-15%	i	?	0%	0%	i
CN(C)CCN(C(=O)c1ccco1)c1nc2c(F)cc(F)cc2s1	?	i	?	.	.	i
Cc1cc(C(=O)NCC(=O)OCC(=O)NCCc2ccccc2)ccc1[N+](=O)[O-]	8%	i	3%	20%	15%	i
CCOc1ccc(CCNC(=O)c2c(C)oc3ncn(CC(C)C)c(=O)c23)cc1	?	i	?	.	.	i
C/C(COc1ccccc1)=N\NC(=O)c1nnn(-c2nonc2N)c1CSc1ccccc1	-2%	i	-23%	-1%	-6%	i
CN(C)CCCNc1nc2cc(-c3ccccc3)sc2c(=O)n1C	21µM*	i	21µM*	9.2µM*	?	i
COC(=O)Nc1nc2ccc(S(=O)c3ccccc3)cc2[nH]1 (stereo not given)	?	.	8.4µM*	.	.	.
CC(=O)c1cccc(NC(=O)CSc2nc(=O)n(Cc3ccccn3)c3c2CCC3)c1	-29%	i	?	-12%	-14%	i
